# Reference: ChEMBL document CHEMBL3988442, “University of Dundee, Small-Polar-MMV Screening Library” (2021)
# About 13,000 (27%) of roughly 48,000 compounds showed an effect of 50% or more. The list shows a part of the results.
# Tested on: Wolbachia pipientis
# Experiment: Anti-Wolbachia Cell-Based Screen
# Assay type: functional
# Parameters: scale not given: in the data most compounds retested in dose-response had high values
# Settings: 5 µM
row,SMILES,Percent Effect [%]
1,CC(C)CN1CCC2(CC1)C(=O)Nc1ccc(C(=O)N(C)C)cc12.O=C(O)C(F)(F)F,-3.196
2,CC(C)OCCNC1(c2ccc(F)cc2)CCOCC1,3.648
3,CN(C)C(=O)CN1CCN(C(=O)Cc2csc(-c3ncccn3)n2)CC1,-5.623
4,CCCN1CCN(C(=O)c2cnc(C)nc2)[C@H]2CS(=O)(=O)C[C@H]21,-7.853
5,Fc1cnc(N2C[C@H]3CN(Cc4cccc(F)c4)C[C@H]3C2)nc1.O=C(O)C(F)(F)F.O=C(O)C(F)(F)F,5.307
6,CCN1CC(=O)NCC12CCN(C(=O)c1ccno1)C2.O=C(O)C(F)(F)F (configuration not stated),-6.47
7,CCOC(=O)[C@@H]1[C@@H](c2ccccc2)CN2CCN(C(=O)N(C)C)C[C@H]12,91.13
8,Cc1ccc2c(n1)N(C)CCN(Cc1cnn(C)c1)C2,75.85
9,Cc1ncc2c(n1)CCCC2NC(=O)c1cnn(Cc2ccccc2)c1 (configuration not stated),108
10,Cl.O=C(N1CCOCC1)N1CCCC2(CCCNC2)C1 (configuration not stated),-22.36
11,CC(C)c1ocnc1C(=O)N1CCC2(CC1)OCCO2,-1.453
12,CCCn1ncc(CN2CCCC(C(=O)c3ccc(SC)cc3)C2)c1C (configuration not stated),-6.021
13,O=C(O)C(F)(F)F.O=C(O)C(F)(F)F.O=C(O)CN1CCC(F)(F)C2(CCN(c3ccccn3)C2)C1 (configuration not stated),-9.228
14,OC[C@@H]1[C@@H](c2ccccc2)CN2CCN(c3ccccn3)C[C@H]12,121.4
15,COc1ncccc1CN1C[C@H]2CCN(c3ncccn3)C[C@H]2C1.O=C(O)C(F)(F)F,102
16,O=C(NC1CCC1)[C@@H]1C[C@@H]2CCN(Cc3ccncc3)C[C@H]2O1.O=C(O)C(F)(F)F.O=C(O)C(F)(F)F,-10.63
17,Cc1cc(Cl)ccc1C(=O)C1CCCN(Cc2cnc(N(C)C)s2)C1 (configuration not stated),5.845
18,O=S(=O)(C1CC1)N1CCC2(CCCN(Cc3ccccn3)C2)CC1,112.9
19,Cn1cc(CN2C[C@H]3CCC[C@@]3(COc3cccnc3)C2)cn1,95.98

row,SMILES,Percent Effect [%]
1,Cc1ncc2c(c1CNC(=O)C1(C)CC1)CCNC2,-5.654
2,Cc1cccc2cc(CN3CCCN4CCC[C@H]4C3)c(=O)[nH]c12,-11.16
3,OCCN1CCC(F)(F)C2(CCN(c3cccnc3)C2)C1 (configuration not stated),103.9
4,CC(Cn1ccnc1)NS(=O)(=O)c1ccc(C#N)c(Cl)c1 (configuration not stated),2.375
5,CC(=O)C1(c2ccccc2)CCN(C(=O)C2CNCCO2)CC1 (configuration not stated),2.674
6,O=C(O)C(F)(F)F.O=C(O)C(F)(F)F.c1ccc(CN2CCCC3(CCN(CC4CCCO4)CC3)C2)nc1 (configuration not stated),98.44
7,Cc1cc(CC(=O)N2CCN(CC(C)C)[C@@H]3CS(=O)(=O)C[C@@H]32)ccc1F,-16.98
8,CCN1CCN(C(=O)COc2ccc(CN(C)S(C)(=O)=O)cc2)CC1,-1.123
9,O=C(NC[C@H]1C[C@@H]2CCN1C[C@@H]2CN1CCCCC1)Nc1ccccc1,-4.847
10,O=C(NCc1cccnc1)[C@H]1CN2CCC1C[C@@H]2Cn1cc(CO)nn1 (some centres not stated),4.498
11,Cc1cnc(N2C[C@H]3CCN(CC4CC4)C[C@@H]3C2)nc1.O=C(O)C(F)(F)F,6.173
12,CCN1CCOCC2(CCCN(C(=O)c3conc3C)C2)C1.O=C(O)C(F)(F)F (configuration not stated),89.52
13,COCCN1CCO[C@H]2CN(Cc3cccc(C)n3)C[C@H]21.O=C(O)C(F)(F)F.O=C(O)C(F)(F)F,106.4
14,CCn1ccnc1CN1CCCN(C(=O)Cc2ccc(C)s2)CC1,99.83
15,O=C(C1CCCC1)N1CCC2(CC1)OCCO2,-31.13
16,CC[C@H]1CN2CC[C@H]1C[C@@H]2CNC(=O)c1ccco1,-12.57
17,Cc1ccsc1CN1C[C@@H]2CN(Cc3cccnc3)CCO[C@@H]2C1.O=C(O)C(F)(F)F.O=C(O)C(F)(F)F.O=C(O)C(F)(F)F,13.17
18,Cc1ccc(-c2noc(CC[C@@H]3CCCN4CCCC[C@H]34)n2)nn1,-24.46
19,CC(=O)N1CCC2(CC1)NC(=O)[C@H]1CN(Cc3cccnc3)C[C@H]12,-21.72

row,SMILES,Percent Effect [%]
1,Cc1nc(C2CCCN(C(C)C)C2)sc1Br (configuration not stated),117
2,CN(C)Cc1cncc2c1CCN(C1CCOCC1)C2.Cl.Cl.Cl,89.69
3,Cc1cccc(CN2CC[C@H]3OCC[C@@]3(C(=O)N3CCCO3)C2)n1.O=C(O)C(F)(F)F.O=C(O)C(F)(F)F,104.8
4,Fc1cccc(CN2CCC3(CCN3c3ncccn3)C2)c1.O=C(O)C(F)(F)F (configuration not stated),74.85
5,Cc1cc(C)c(CNc2ncnc3c2cnn3C)c(=O)[nH]1,-6.133
6,O=C(O)C(F)(F)F.O=C(O)C(F)(F)F.c1ccc(O[C@@H]2CO[C@@]3(CCCN(CC4CCOCC4)C3)C2)nc1,-10.07
7,COc1cc(OC)cc(C2SCC(=O)Nc3ccsc32)c1 (configuration not stated),-4.704
8,Cc1nocc1C(=O)N1CCOC2(COCCN(C(C)C)C2)C1.O=C(O)C(F)(F)F (configuration not stated),91.68
9,CN1C(=O)C2(CCN(Cc3cccnc3)CC2)c2cccc(F)c21.Cl,9.194
10,c1cc(CN2CCSC3(CCCCC3)C2)no1,-28.1
11,CN(CC1Cc2ccccc2CN1C)C(=O)Cc1cccs1 (configuration not stated),4.108
12,Cc1nnc([C@H]2CC[C@@H]3[C@@H](CCN3Cc3c(C)noc3C)O2)o1,0.6834
13,CCOC(C)c1noc(CN(C)C(=O)C2C(C)(C)C2(C)C)n1 (configuration not stated),12.97
14,CC(=O)N1CC2(CCNCC2)c2cc(C)ccc21,-30.16
15,CNS(=O)(=O)CC(=O)NC(C)Cc1ccccc1Br (configuration not stated),-19.16
16,Cc1cccc(CN2C(=O)CC[C@H]3[C@@H]2CCN3CC(=O)N(C)C)n1.O=C(O)C(F)(F)F.O=C(O)C(F)(F)F,6.381
17,O=S1(=O)CCC(n2cc(C3=CCN(CCn4cccc4)CC3)cn2)C1 (configuration not stated),-6.845
18,CNc1nc(C(=O)N2C[C@@H]3CCN(C)[C@@H]3C2)cs1,2.53
19,CN1CCC2(COCc3cnc(N4CCOCC4)nc32)C1.O=C(O)C(F)(F)F (configuration not stated),-0.9764
